Molecules are shown by their SMILES. Screen size: about 350,000 compounds; about 9,900 (2.8%) were called active. A call without a number means that no potency is given here. About 15% were inconclusive and are not listed. Calls follow the shape of the dose curve; as a rule, active = well fitted activation curve with a large enough effect; inconclusive = small, poorly fitted or top-dose-only effect; inactive = no such curve, though single readings can be large or run the other way. The sample as a whole holds a higher share of actives than the screen did.
Potency is read from the fitted curve at half-maximal effect.

A short description of this assay: A quantitative high throughput screen for small molecules that induce DNA re-replication in MCF 10a normal breast cells. Also: nearly all actives have a fitted effect of over 50% in size. The settings on record: MCF 10A DNA re-replication, Hoechst nuclear intensity, 48 h; series mostly up to 46.1 µM.
On to `O=[N+]([O-])c1cccc(C=NN=Cc2ccccc2O)c1`, for which the Potency entry was “inactive”.

For `CC1(C)CC(=O)C=C(c2cccc3c2Oc2ccccc2S3)C1`, the Potency entry was “inactive”. In the case of `Nc1ccc2[nH]c(=S)sc2c1`, the Potency result is “inactive”.

For `CC(=O)Nc1ccc(N2CCOCC2)c(C(=O)Nc2cccc(C)c2)c1`, the Potency entry was “inactive”.

`COc1ccc(-n2c(=S)[nH]c3sc4c(c3c2=O)CCc2ccccc2-4)cc1`: the Potency entry is “inactive”. To `Cc1cccc(NC(=O)c2ccc([N+](=O)[O-])o2)c1` belongs 2.91 µM (active); to `CC(=O)c1ccc(N2CCN(C(=O)c3ccc(Cl)c(S(=O)(=O)NC4CC4)c3)CC2)c(F)c1`, “inactive”; to `COc1ccccc1-n1nnnc1SCC(=O)NC(=O)Cc1ccccc1`, “inactive”. Then `Cc1cc(C(=O)OCC(=O)N2C(C)CCCC2C)c2ccccc2n1` (configuration not stated), with “inactive”.

Turning to `CCCN(CCC)S(=O)(=O)c1cc2c(cc1Br)CCN2C(=O)CC`, the Potency is 18.4 µM (active). Then `NC(=O)NCCCC(=O)O`, with “inactive”. Then `COC(=O)c1cc(Oc2ccc(S(=O)(=O)N3CCOCC3)cc2[N+](=O)[O-])cc(C(=O)OC)c1`, with “inactive”; and `COc1ccc(C(=O)Nc2cccc(S(C)(=O)=O)c2)cc1`, with “inactive”; and `COc1ccc(Nc2ccc([N+](=O)[O-])cn2)cn1`, with “inactive”. As for `C=CCOC(=O)C1=C[C@@H](c2ccc3c(c2)OCO3)C[C@@H](OCCCCO)O1`, the Potency entry is “inactive”. `CCOC(=O)c1cnc(SCC(=O)Nc2ccccc2C(=O)OC)nc1N`: the Potency entry was “inactive”. To `O=C(Nc1ccc(Br)cn1)c1ccc([N+](=O)[O-])o1` belongs 4.11 µM (active).

`C[C@H](NC(=O)OC(C)(C)C)c1nnc(SCC(N)=O)o1`: the Potency entry is “inactive”.

As for `O=C1C=C(c2ccc(Cl)cc2)C(=O)N1Nc1ccccc1`, the Potency was 5.8 µM (active).

Take `CCCc1nc(SCC(=O)N2CCCC2)c2c(=O)n(C)c(=O)n(C)c2n1`: the Potency result is “inactive”. Consider `Cc1ccccc1NC(=O)Cn1c(=O)n(CC2CCCO2)c(=O)c2ccccc21` (configuration not stated), for which the Potency entry was “inactive”. As for `O=c1[nH]nc(SCCS(=O)(=O)c2ccc(F)cc2)n1-c1ccccc1C(F)(F)F`, the Potency is 18.4 µM (active). To `Cc1cccc(NC(=S)N2CCC(c3nc4ccccc4s3)CC2)c1` belongs “inactive”. Take `Cn1c(N)c(C(=O)COC(=O)c2cccc(S(=O)(=O)N3CCOCC3)c2)c(=O)n(C)c1=O`: the Potency result is “inactive”. For `COc1cc(OC)cc(C(=O)N[C@H](C(=O)NNC(=O)c2ccc(Br)cc2)C(C)C)c1`, the Potency entry is “inactive”. To `CN(c1ccc(OCC(=O)O)cc1)S(=O)(=O)c1ccc2ccccc2c1` belongs “inactive”; to `CC(CC(=O)Nc1cc(C(F)(F)F)ccc1Cl)c1ccccc1` (configuration not stated), “inactive”; to `O=C(NCc1ccccc1)C1=C[C@@H](C2CCCCC2)C[C@@H](OCc2ccc(CO)cc2)O1`, 18.4 µM (active).

Regarding `CCCn1c(N)c(C(=O)CSc2nnc3n2CCCCC3)c(=O)[nH]c1=O`, the Potency result was “inactive”. Then `O=C1[C@@H](c2ccccc2)[C@@H](c2ccccc2)N1c1cccnc1`, with “inactive”; and `COc1ccc(Br)cc1C(=O)NC(=S)Nc1cc(-c2nc3ccccc3[nH]2)ccc1C`, with “inactive”. Then `COc1ccc(/C=N/NC(=O)Nc2ccc3nsnc3c2)c(OC)c1`, with 13 µM (active). Then `O=C(COC(=O)Cn1[nH]c(=O)c2ccccc2c1=O)Nc1ncc(Cl)cc1Cl`, with “inactive”; and `C=CCn1c(SCC(=O)NCC2CCCO2)nc2sc(C)c(C)c2c1=O` (configuration not stated), with “inactive”; and `Cc1c(NC(=O)CN(C)CC(=O)Nc2ccc(F)c(F)c2F)c(=O)n(-c2ccccc2)n1C`, with “inactive”.

Turning to `CCC(=O)Nc1ccc(Nc2nc(Cl)nc(Nc3ccc(NC(=O)CC)cc3)n2)cc1`, the Potency entry was “inactive”. Then `COc1cc(OC)cc(C(=O)NC(C(=O)N2CCC2)C(C)C)c1` (configuration not stated), with “inactive”; and `CSCCNC(=O)c1ccc2nc(Cc3ccccc3F)oc2c1`, with “inactive”; and `COc1ccc(-c2cc(C(=O)n3cnc4ccccc43)c3ccccc3n2)cc1`, with “inactive”. In the case of `CCOC(=O)c1c(C)[nH]c(C)c1S(=O)(=O)N(C)CC(=O)Nc1ccccc1C`, the Potency result is “inactive”.

Consider `O=C(COC(=O)COc1cccc(F)c1)NCC1CCCCC1`, for which the Potency result was “inactive”. Then `CC1CCCCC1NCC(=O)Nc1ccccc1C(=O)Nc1ccccc1` (configuration not stated), with “inactive”. For the compound `CCc1nnc(NC(=O)CCCSc2nc3ccccc3[nH]2)s1`, the Potency result is “inactive”.

As to `C#CCOCCOCCOCCNc1nc(N2CCN(C(=O)[C@H](CCCN=C(N)N)n3cc(C(N)[C@@H](C)CC)nn3)CC2)nc(N2CCN(C(=O)[C@H](CO)n3cc([C@@H](N)C(C)C)nn3)CC2)n1` (some centres not stated), the Potency entry is “inactive”. Take `CCC1=C(C(=O)OC)C(c2cc(OC)ccc2OC)C(C#N)=C(N)O1` (configuration not stated): the Potency entry is “inactive”. For `Cc1ccc(-n2c(=O)c(C#N)cc3c(=O)n4ccccc4nc32)cc1C`, the Potency is 10.3 µM (active). With `O=C(Nc1cccc(S(=O)(=O)NC2=NCCC2)c1)c1ccc(F)cc1F`, the Potency entry was “inactive”. Then `COc1ccc(NC(=O)COC(=O)c2n[nH]c3ccccc23)c(OC)c1`, with “inactive”.

In the case of `Cc1ccc(CNC(=O)CC(NC(=O)c2ccccc2)c2ccccc2)cc1` (configuration not stated), the Potency entry is “inactive”. Then `CCn1c(=O)c(C(=O)NCc2ccc3c(c2)OCO3)c(O)c2ccccc21`, with “inactive”; and `O=C(Nc1cccc(Br)c1)C1CC(=O)N(C2CCCC2)C1` (configuration not stated), with “inactive”; and `COc1ccccc1C(=O)NCC(=O)NCCSc1ccc(Br)cc1`, with “inactive”. For the compound `CCOC(=O)c1[nH]c2c(c1-c1ccccc1)C(=O)CC(c1ccc(Cl)cc1)C2` (configuration not stated), the Potency entry was “inactive”.

On to `Cc1cccc(NC(=O)c2cccnc2Cl)n1`, for which the Potency entry is “inactive”.

On to `Cc1cc(Cl)ccc1OCCCC(=O)NCc1ccncc1`, for which the Potency result was “inactive”. `CCOC(=O)C(CO)NC(=O)C1(NC(C)=O)CCCC1` (configuration not stated): the Potency entry is “inactive”. Then `N=C1c2ccccc2-c2ccccc21`, with “inactive”; and `Cc1cccc(NC(=O)CSc2nc3[nH]ncc3c(=O)[nH]2)c1`, with “inactive”; and `COc1ccc(-c2cc(-c3ccc(N)cc3)nc(N)c2C#N)cc1OC`, with 23.1 µM (active). `Nc1nc(-c2sc3nc4c(cc3c2N)CCCC4)nc(N2CCOCC2)n1`: the Potency was 6.51 µM (active). To `CN1C(=O)c2ccc(NC(=O)c3c(F)c(F)c(F)c(F)c3F)cc2C1=O` belongs “inactive”; to `O=C(/C=C/c1cccc(C(F)(F)F)c1)N1CCN(c2ccccn2)CC1`, 9.2 µM (active); to `COc1ccc(-c2c(C#Cc3ccsc3)c3cc(-c4ccc(CN5CCOCC5)cc4)ccc3n2C)cc1`, “inactive”. To `CC1CCCCC1NC(=O)COC(=O)Cc1ccc(Cl)cc1` (configuration not stated) belongs “inactive”; to `CCCCN(CCCC)CC(O)Cn1c2ccccc2c(=O)c2ccccc21` (configuration not stated), 18.4 µM (active); to `COC(=O)c1ccc(CNC(=O)Cn2cc(C)c(=O)[nH]c2=O)cc1`, “inactive”.

Turning to `Cc1cc(C)c2c(=O)[nH]c(SCC(=O)Nc3ccc(Br)cc3)nc2n1`, the Potency was 11.6 µM (active).
